Measurements published in PubChem BioAssay (EPA / NIEHS).
Records with an inconclusive call do not appear. Activity calls are given as the source filed them. The calls were made as follows: active = hit-call score of the fitted dose curve at least 0.9, where 1 is the maximum; inconclusive = response in the unintended direction; inactive = score below 0.9.

Target: human Caspase 5 (CASP5), CASP5 (gene 838) (UniProt P51878)
Experiment: NVS_ENZ_hCASP5: NovaScreen (NVS) Enzymatic Assay for human Caspase 5 (CASP5) (AID 2283137)
Method: NVS_ENZ_hCASP5 is a biochemical, single-readout assay that uses extracted gene-proteins from E. coli in a cell-free assay. Measurements were taken 2 hours after chemical dosing in a 96-well plate.NVS_ENZ_hCASP5 is one of one assay component(s) measured or calculated from the NVS_ENZ_hCASP5 assay. It is designed to make measurements of enzyme activity, a form of enzyme reporter, as detected with fluorescence intensity signals by Fluorescence technology.Data from the assay component NVS_ENZ_hCASP5 was analyzed into 1 assay endpoint. This assay endpoint, NVS_ENZ_hCASP5, was analyzed in the positive analysis fitting direction relative to DMSO as the negative control and baseline of activity. Using a type of enzyme reporter, loss-of-signal activity can be used to understand changes in the enzymatic activity as they relate to the gene CASP5. Furthermore, this assay endpoint can be referred to as a primary readout, because this assay has produced multiple assay endpoints where this one serves a enzymatic activity function. To generalize the intended target to other relatable targets, this assay endpoint is annotated to the protease intended target family, where the subfamily is cysteine protease.
Binding assays used specific radioligands (tritiated, iodinated) with non-radioactive competitive displacement ligands in agonist or antagonist protocols (as indicated) and various reference compounds and inhibitors to titrate specific binding to receptors and transporters. Most enzyme assays (CYPs, kinases, phosphatases, proteases, HDACs) used recombinant protein and specific substrates (fluorescence mostly, some colorimetric and radioactive) and inhibitors, followed by a biochemical separation of substrate and product. All assays for the biochemical HTS were initially run in duplicate at a single concentration (10 uM for CYP450 assays and 25 uM for all others). Assay-chemical combinations meeting a pre-defined threshold (e.g., 30% inhibition and other criteria defined below) were then run in singleton concentration-response format with maximum concentration of 20 uM for CYPs and 50 uM for all others. Each assay was run with positive and negative controls, and concurrent controls on every plate. The follow-up (secondary) screen tested active chemical-pairs in concentration series, as well as a few additional assays not tested in the primary screen, some selected negative inactives, and several cases re-run in the concentration series for confirmatory purposes.

human Caspase 5 (CASP5), CASP5 (gene 838), sequence (P51878 whole entry, looked up): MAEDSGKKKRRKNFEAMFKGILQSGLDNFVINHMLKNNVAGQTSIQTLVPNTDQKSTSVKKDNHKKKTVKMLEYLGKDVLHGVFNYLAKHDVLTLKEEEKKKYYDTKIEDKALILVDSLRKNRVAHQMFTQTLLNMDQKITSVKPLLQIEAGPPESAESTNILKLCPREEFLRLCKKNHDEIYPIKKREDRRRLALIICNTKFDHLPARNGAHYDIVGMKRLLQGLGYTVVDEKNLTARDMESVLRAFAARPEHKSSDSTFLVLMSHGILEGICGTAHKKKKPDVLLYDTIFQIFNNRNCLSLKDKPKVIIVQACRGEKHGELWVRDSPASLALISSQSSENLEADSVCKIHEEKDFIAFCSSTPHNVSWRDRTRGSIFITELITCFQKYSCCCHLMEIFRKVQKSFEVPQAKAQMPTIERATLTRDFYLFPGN

SMILES	outcome	AC50
Cc1c(C(=O)O)c(O)cc2c1C(=O)c1c(O)c([C@@H]3O[C@H](CO)[C@@H](O)[C@H](O)[C@H]3O)c(O)c(O)c1C2=O	inactive	–
CCCCC(CC)COC(=O)CC(C(=O)OCC(CC)CCCC)S(=O)(=O)O (stereo not given)	–	15.2 µM (active)
Cc1ccc2ncccc2c1	inactive	–
CC1(C)CC(N=C=O)CC(C)(CN=C=O)C1 (stereo not given)	inactive	–
COc1ccc(C)cc1N	inactive	–
CCCCCCCCCCCCCCCCCC(=O)O	–	0.719 µM (active)
CC1=C(/C=C/C(C)=C/C=C/C(C)=C/CO)C(C)(C)CCC1	–	39.9 µM (active)
COc1cc(-c2nc(NC(=O)c3cc4cc(C)cc(C)c4n3CC(=O)O)sc2CCC2CCCCC2)c(OC)cc1Cl	–	0.91 µM (active)
COc1cc(S(=O)(=O)O)c(C)cc1N=Nc1c(O)ccc2cc(S(=O)(=O)O)ccc12	–	19.9 µM (active)
CCc1c(C(=O)NN2CCCCC2)nn(-c2ccc(Cl)cc2Cl)c1-c1ccc(Br)cc1	inactive	–
